Reference: the supplement of paper PMC6555819

How the values were obtained:
Test in all cases: PBM binding z-score (relative to random genomic background probes); higher = stronger binding; sequences stand for … in GC…GCGATTGACAGCGTAGAATGAAGG
[1] = test system: FXR:RXRa (NR concentration 270 nM, RXRa partner concentration 90 nM)
Summary of the method: (§1)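 Binding buffer was PBS pH 7.4 with 2% milk, 0.02% Triton X-100, 1 mM DTT, 0.2 mg/mL BSA and 0.4 mg/ml salmon testes DNA. In it, ligand-free nuclear receptor dimers were incubated 1 h on custom Agilent 4×180K protein-binding microarrays carrying double-stranded probes. Antibodies against each partner (one per run) detected binding, and z-scores were calculated against random background probes after regression normalization of scanned fluorescence.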

[2] = test system: LXRa:RXRa (NR concentration 270 nM, RXRa partner concentration 90 nM)
Summary of the method: as §1

[3] = test system: LXRa homodimer (NR concentration 270 nM)
Summary of the method: as §1

[4] = test system: LXRb:RXRa (NR concentration 270 nM, RXRa partner concentration 90 nM)
Summary of the method: as §1

[5] = test system: LXRb homodimer (NR concentration 270 nM)
Summary of the method: as §1

[6] = test system: PPARa:RXRa (NR concentration 270 nM, RXRa partner concentration 90 nM)
Summary of the method: as §1

[7] = test system: PPARg:RXRa (NR concentration 180 nM, RXRa partner concentration 90 nM)
Summary of the method: as §1

[8] = test system: PPARg:RXRa 270nM:90nM, anti-RXR (NR concentration 270 nM, RXRa partner concentration 90 nM)
Summary of the method: as §1

[9] = test system: PPARg:RXRa 30nM:10nM, anti-RXR (NR concentration 30 nM, RXRa partner concentration 10 nM)
Summary of the method: as §1

[10] = test system: PPARg:RXRa 90nM:30nM, anti-RXR (NR concentration 90 nM, RXRa partner concentration 30 nM)
Summary of the method: as §1

[11] = test system: PPARg:RXRa DBDmut IVT, anti-RXR (DBD mutation: RXRa K156A/R161A, NR concentration 270 nM, RXRa partner concentration 90 nM)
Summary of the method: as §1

[12] = test system: PPARg:RXRa IVT, anti-PPARg (NR concentration 270 nM, RXRa partner concentration 90 nM)
Summary of the method: as §1

[13] = test system: PPARg DBDmut:RXRa IVT, anti-PPARg (DBD mutation: PPARg1 K132A/R137A, NR concentration 270 nM, RXRa partner concentration 90 nM)
Summary of the method: as §1

[14] = test system: PPARg DBDmut IVT, anti-PPARg (DBD mutation: PPARg1 K132A/R137A, NR concentration 270 nM)
Summary of the method: as §1

[15] = test system: PPARg homodimer (NR concentration 180 nM)
Summary of the method: as §1

[16] = test system: PXR:RXRa (NR concentration 270 nM, RXRa partner concentration 90 nM)
Summary of the method: as §1

[17] = test system: PXR homodimer (NR concentration 270 nM)
Summary of the method: as §1

[18] = test system: RARa:RXR (NR concentration 270 nM, RXRa partner concentration 90 nM)
Summary of the method: as §1

[19] = test system: RARa homodimer (NR concentration 270 nM)
Summary of the method: as §1

[20] = test system: RARb:RXRa (NR concentration 270 nM, RXRa partner concentration 90 nM)
Summary of the method: as §1

| Sequence | PBM binding z-score [1] | PBM binding z-score [2] | PBM binding z-score [3] | PBM binding z-score [4] | PBM binding z-score [5] | PBM binding z-score [6] | PBM binding z-score [7] | PBM binding z-score [8] | PBM binding z-score [9] | PBM binding z-score [10] | PBM binding z-score [11] | PBM binding z-score [12] | PBM binding z-score [13] | PBM binding z-score [14] | PBM binding z-score [15] | PBM binding z-score [16] | PBM binding z-score [17] | PBM binding z-score [18] | PBM binding z-score [19] | PBM binding z-score [20] |
| --- | --- | --- | --- | --- | --- | --- | --- | --- | --- | --- | --- | --- | --- | --- | --- | --- | --- | --- | --- | --- |
| TCAGACAGGTGAAGGTGACTCAGGTACGCAGTCG | 0.795 | 0.409 | -0.133 | 0.864 | 0.128 | 1.58 | 0.781 | 2.13 | 3.51 | 2.83 | 2.42 | 1.7 | 0.953 | 0.0936 | 0.74 | 0.711 | 0.325 | 0.812 | -0.0576 | 1.62 |
| CCTAGTTGGTCAAGGACACACACGCTATAGGTAC | 0.477 | 0.154 | 0.309 | 0.44 | 0.532 | 0.0552 | 1.12 | 0.49 | 0.287 | 0.489 | 1.07 | 1.39 | 0.248 | -0.0353 | 0.735 | 0.0768 | 0.977 | 1.06 | 1.89 | 1.51 |
| CTACCAAGGTGAACAAGGTCGTTAATTACTATTC | 1.3 | 1.23 | 0.268 | 1.86 | -0.284 | 2.61 | 1.07 | 1.5 | 0.266 | 1.15 | 2.2 | 2.78 | 0.73 | 0.27 | 1.17 | 2.76 | 1.14 | 2.57 | 0.262 | 2.11 |
| CAGTCTAGGTCAGGGCCAGTATAGGAGGAACGTT | 1.52 | 1.1 | -0.0547 | 0.856 | -0.215 | 2.68 | 2.64 | 2.85 | 1 | 1.96 | 5.44 | 4.91 | 0.454 | -0.134 | 1.53 | 0.376 | 0.305 | 1.2 | 0.439 | 3.48 |
| CCGACTGCGGCAAGGTTACCATAACGCACAGCCA | 0.311 | 0.827 | 0.0346 | 0.9 | -0.64 | 1.02 | 0.614 | -0.189 | -0.715 | -0.26 | -0.209 | -0.134 | -0.21 | -0.256 | 0.4 | 0.562 | 0.00644 | 0.946 | 0.0538 | 0.845 |
| GCTTACGGGTCAAAGGTTATAGCCTGAATAGAAT | 7.79 | 5.8 | 0.763 | 5.69 | 0.503 | 6.88 | 11.5 | 9.6 | 10.2 | 11.3 | 4.87 | 6.32 | 0.778 | 1.43 | 7.84 | 6.26 | 0.103 | 8.66 | -0.0748 | 4.65 |
| GCTTACGGGTCGAAGGTTATAGCATGAATAGAAT | 2.01 | 2 | -0.187 | 2.51 | -0.371 | 4.36 | 6.66 | 6.7 | 4.94 | 6.88 | 0.529 | 2.66 | 0.973 | 0.687 | 1.39 | 2.65 | -0.142 | 3.79 | -0.0107 | 1.49 |
| CTCGAAAGGTCGGTGGAGGTGAGTATACGGATAA | 2.34 | 1.77 | -0.129 | 1.41 | -0.0636 | 2.82 | 0.577 | 1.22 | 0.0571 | 0.88 | 0.0934 | 0.827 | 1.01 | -0.175 | 1.03 | 2.39 | -0.0117 | 2.63 | 0.0288 | 2.89 |
| CCTGCCAGGTCATGGTCAGCTAATCTACAGTATG | 3.97 | 3.04 | -0.0461 | 2.28 | -0.151 | 3.94 | 2.04 | 2.5 | 0.448 | 1.27 | 2.15 | 2.35 | -0.561 | -0.338 | 1.2 | 2.16 | 0.231 | 2.61 | -0.0161 | 3.78 |
| CCTAGTTGGGCAAGGTCACACACGCTATAGGTAC | 3.55 | 3.21 | 1.32 | 3.28 | 0.0205 | 3.88 | 2.45 | 2.92 | 1.03 | 2.25 | 0.83 | 2.2 | 0.202 | 0.558 | 2.56 | 3.9 | 1.13 | 4.04 | 1.63 | 3.91 |
| ATATGTCGGTTATCGGGTCATTCAGTTTGCGCAT | 2.49 | 2.52 | 1.64 | 2.54 | 0.586 | 3.3 | 2.53 | 2.94 | 0.785 | 2.19 | 3.75 | 4.28 | 1.98 | 2.05 | 2.12 | 3.32 | 7.06 | 3.02 | 0.924 | 2.11 |
| ATACCAAGGTGATCGTGAGGTCGTTGCTACTAAC | 1.95 | 1.3 | 0.422 | 1.19 | 0.0744 | 1.65 | 0.201 | 0.438 | -0.28 | 0.185 | 0.566 | 1.52 | 0.602 | 0.38 | 0.741 | 3.18 | 1.05 | 1.91 | 0.0838 | 1.5 |
| CGAACTAGGTCATTGACAGGACTGTGAATAGTAA | 4.46 | 2.5 | 0.131 | 1.81 | 0.103 | 4.71 | 7.38 | 6.1 | 4.05 | 5.52 | 7.96 | 8.16 | 2.42 | 3.75 | 1.48 | 1.11 | 0.155 | 1.81 | -0.0382 | 3.43 |
| GCGACTGGGGCTAAGCAGGTTACCATAAGGTTGG | -0.407 | -0.415 | -0.836 | -0.00625 | -0.83 | 0.342 | 0.147 | -0.288 | -0.707 | -0.68 | 0.815 | 0.343 | -0.64 | -1.34 | -0.237 | -0.0501 | -0.222 | 0.266 | -0.85 | 0.544 |
